Measured values as given in PubChem BioAssay (NCATS).
Inconclusive results are not listed. Entries that show only a call come without a potency. Active and inactive are the calls of the source. Calls follow the shape of the dose curve; as a rule, active = well fitted curve in the direction sought with a large enough effect; inconclusive = small, poorly fitted or top-dose-only effect, or another doubt; inactive = no such curve, though single readings can be large; an effect the other way counts as inactive or inconclusive.

Assay: qHTS assay for measurement of the activity of small molecule inhibitors on Zika virus induced Caspase-3 activity in human astrocytoma cells (AID 1224859)
Conditions: SNB-19 ZIKV-induced caspase-3/7, luminescence, 6 h; series mostly up to 45.7 µM
Outline: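 Inhibition of Zika-induced caspase-3/7 activity: SNB-19 cells, 1 h compound pretreatment, ZIKV 2 FFU/cell for 6 h at 37 C, Caspase-Glo luminescence read-out.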

SMILES	outcome	activity change, negative = inhibition
CCCCCCCCCCCCCCCCCC(=O)OCC(O)CO (configuration not stated)	inactive	
COc1ccc(CN2CCN(C(c3ccc(F)cc3)c3ccc(F)cc3)CC2)c(OC)c1OC	inactive	
CCN(CC)C(=O)/C(C#N)=C/c1cc(O)c(O)c([N+](=O)[O-])c1	inactive	
C/C=C(/C(=C/C)c1ccc(O)cc1)c1ccc(O)cc1	inactive	
Cc1ncc(CSSCc2cnc(C)c(O)c2CO)c(CO)c1O	inactive	
CC1(C)O[C@@H]2C[C@H]3[C@@H]4CCC5=CC(=O)CC[C@]5(C)[C@@]4(F)[C@@H](O)C[C@]3(C)[C@]2(C(=O)CCl)O1	inactive	
CC(=O)[C@H]1CC[C@H]2[C@@H]3C[C@H](C)C4=CC(=O)CC[C@]4(C)[C@H]3[C@@H](O)C[C@]12C	inactive	
O=C1OCCN1/N=C/c1ccc([N+](=O)[O-])o1	inactive	
C[C@@H]1C[C@H]2[C@@H]3CCC4=CC(=O)C=C[C@]4(C)[C@@]3(F)[C@@H](O)C[C@]2(C)[C@H]1C(=O)CO	inactive	
NC[C@H]1O[C@H](O[C@H]2[C@H](O[C@@H]3O[C@H](CO)[C@@H](O)[C@H]3O)C(O)[C@H](N)C[C@@H]2N)[C@H](N)[C@@H](O)[C@@H]1O (some centres not stated)		3.88% [at 9.06 µM] (inactive)
CN1[C@@H]2CC[C@H]1CC(OC(=O)c1c[nH]c3ccccc13)C2 (some centres not stated)	inactive	
CC(=O)N(O)CCCCCNC(=O)CCC(=O)N(O)CCCCCNC(=O)CCC(=O)N(O)CCCCCN	inactive	
CC1(C)O[C@@H]2[C@@H](CO[C@@]3(COS(N)(=O)=O)OC(C)(C)O[C@@H]23)O1	inactive	
CCOc1ccc(Cc2nccc3cc(OCC)c(OCC)cc23)cc1OCC	inactive	
CN1CCC[C@@H]1c1cccnc1	inactive	
Oc1c(I)cc(I)c2cccnc12	inactive	
CC(O)(P(=O)(O)O)P(=O)(O)O	inactive	
CCn1cc(C(=O)O)c(=O)c2cnc(N3CCCC3)nc21		4.3% [at 9.06 µM] (inactive)

SMILES	outcome	activity change, negative = inhibition
COC(=O)[C@H]1[C@H]2C[C@H]3c4[nH]c5ccccc5c4CCN3C[C@H]2CC[C@@H]1O	inactive	
COc1ccc(OC)c(C(O)CNC(=O)CN)c1 (configuration not stated)	inactive	
CN(C)CC/C=C1\c2ccccc2Sc2ccc(Cl)cc21	inactive	
N[C@H](Cc1c[nH]c2ccccc12)C(=O)O	inactive	
COc1cc2c(cc1OC)[C@@H]1CC(=O)[C@@H](CC(C)C)CN1CC2	inactive	
NC(CS)C(=O)O (configuration not stated)	inactive	
CC(C)(C)CC(C)(C)c1ccc(OCCOCC[N+](C)(C)Cc2ccccc2)cc1	inactive	
COC(=O)[C@@H]1CC2=CC(=O)CC[C@]2(C)[C@@]23O[C@@H]2C[C@@]2(C)[C@@H](CC[C@@]24CCC(=O)O4)[C@H]13	inactive	
NC(=O)C(=O)N/N=C/c1ccc([N+](=O)[O-])o1	inactive	
C=C(CC)C(=O)c1ccc(OCC(=O)O)c(Cl)c1Cl	inactive	
Oc1cc(O)c2c(c1)O[C@H](c1ccc(O)c(O)c1)[C@H](O)C2	inactive	
O=C1[C@H]2CCCC[C@H]2C(=O)N1CCCCN1CCN(c2nsc3ccccc23)CC1	inactive	
CC1(C)O[C@@H]2C[C@H]3[C@@H]4C[C@H](F)C5=CC(=O)CC[C@]5(C)[C@H]4[C@@H](O)C[C@]3(C)[C@]2(C(=O)CO)O1	inactive	
OC(CCN1CCCCC1)(c1ccccc1)c1ccccc1	inactive	
NC(=NCCCCCCN=C(N)/N=C(\N)Nc1ccc(Cl)cc1)/N=C(\N)Nc1ccc(Cl)cc1	inactive	
CC(=O)OCC(=O)[C@@]1(O)CC[C@H]2[C@@H]3CCC4=CC(=O)C=C[C@]4(C)[C@H]3[C@@H](O)C[C@@]21C	inactive	
CC(C)COC(=O)c1ccc(N)cc1	inactive	
Nc1ccc(C(=O)Nc2ccccc2N)cc1	inactive	

Assay: qHTS assay to identify small molecule inhibitors of chordoma cells - UCH-2 (AID 1259356)
Conditions: UCH-2 chordoma viability, CellTiter-Glo ATP luminescence, 48 h; series mostly up to 46.1 µM

SMILES	Potency
CCCCCCCCCCCCCCCCCC(=O)OCC(O)CO (configuration not stated)	inactive
COc1ccc(CN2CCN(C(c3ccc(F)cc3)c3ccc(F)cc3)CC2)c(OC)c1OC	inactive
CCN(CC)C(=O)/C(C#N)=C/c1cc(O)c(O)c([N+](=O)[O-])c1	inactive
C/C=C(/C(=C/C)c1ccc(O)cc1)c1ccc(O)cc1	inactive
Cc1ncc(CSSCc2cnc(C)c(O)c2CO)c(CO)c1O	inactive
CC1(C)O[C@@H]2C[C@H]3[C@@H]4CCC5=CC(=O)CC[C@]5(C)[C@@]4(F)[C@@H](O)C[C@]3(C)[C@]2(C(=O)CCl)O1	inactive
CC(=O)[C@H]1CC[C@H]2[C@@H]3C[C@H](C)C4=CC(=O)CC[C@]4(C)[C@H]3[C@@H](O)C[C@]12C	inactive
O=C1OCCN1/N=C/c1ccc([N+](=O)[O-])o1	inactive
C[C@@H]1C[C@H]2[C@@H]3CCC4=CC(=O)C=C[C@]4(C)[C@@]3(F)[C@@H](O)C[C@]2(C)[C@H]1C(=O)CO	inactive
NC[C@H]1O[C@H](O[C@H]2[C@H](O[C@@H]3O[C@H](CO)[C@@H](O)[C@H]3O)C(O)[C@H](N)C[C@@H]2N)[C@H](N)[C@@H](O)[C@@H]1O (some centres not stated)	inactive
CN1[C@@H]2CC[C@H]1CC(OC(=O)c1c[nH]c3ccccc13)C2 (some centres not stated)	inactive
CC(=O)N(O)CCCCCNC(=O)CCC(=O)N(O)CCCCCNC(=O)CCC(=O)N(O)CCCCCN	inactive
CC1(C)O[C@@H]2[C@@H](CO[C@@]3(COS(N)(=O)=O)OC(C)(C)O[C@@H]23)O1	inactive
CCOc1ccc(Cc2nccc3cc(OCC)c(OCC)cc23)cc1OCC	inactive
CN1CCC[C@@H]1c1cccnc1	inactive
Oc1c(I)cc(I)c2cccnc12	inactive
CC(O)(P(=O)(O)O)P(=O)(O)O	inactive
CCn1cc(C(=O)O)c(=O)c2cnc(N3CCCC3)nc21	inactive

SMILES	Potency
COC(=O)[C@H]1[C@H]2C[C@H]3c4[nH]c5ccccc5c4CCN3C[C@H]2CC[C@@H]1O	inactive
COc1ccc(OC)c(C(O)CNC(=O)CN)c1 (configuration not stated)	inactive
CN(C)CC/C=C1\c2ccccc2Sc2ccc(Cl)cc21	inactive
N[C@H](Cc1c[nH]c2ccccc12)C(=O)O	inactive
COc1cc2c(cc1OC)[C@@H]1CC(=O)[C@@H](CC(C)C)CN1CC2	inactive
NC(CS)C(=O)O (configuration not stated)	inactive
CC(C)(C)CC(C)(C)c1ccc(OCCOCC[N+](C)(C)Cc2ccccc2)cc1	inactive
COC(=O)[C@@H]1CC2=CC(=O)CC[C@]2(C)[C@@]23O[C@@H]2C[C@@]2(C)[C@@H](CC[C@@]24CCC(=O)O4)[C@H]13	inactive
NC(=O)C(=O)N/N=C/c1ccc([N+](=O)[O-])o1	inactive
C=C(CC)C(=O)c1ccc(OCC(=O)O)c(Cl)c1Cl	inactive
Oc1cc(O)c2c(c1)O[C@H](c1ccc(O)c(O)c1)[C@H](O)C2	inactive
O=C1[C@H]2CCCC[C@H]2C(=O)N1CCCCN1CCN(c2nsc3ccccc23)CC1	inactive
CC1(C)O[C@@H]2C[C@H]3[C@@H]4C[C@H](F)C5=CC(=O)CC[C@]5(C)[C@H]4[C@@H](O)C[C@]3(C)[C@]2(C(=O)CO)O1	inactive
OC(CCN1CCCCC1)(c1ccccc1)c1ccccc1	inactive
NC(=NCCCCCCN=C(N)/N=C(\N)Nc1ccc(Cl)cc1)/N=C(\N)Nc1ccc(Cl)cc1	inactive
CC(=O)OCC(=O)[C@@]1(O)CC[C@H]2[C@@H]3CCC4=CC(=O)C=C[C@]4(C)[C@H]3[C@@H](O)C[C@@]21C	inactive
CC(C)COC(=O)c1ccc(N)cc1	inactive
Nc1ccc(C(=O)Nc2ccccc2N)cc1	inactive
